Our source for the composite z-score, z-score and composite Z-score values is PubChem BioAssay.

Active and inactive are the calls of the source.

For assay [1], the system named is Human papillomavirus type 1a protein E7 (residues 44-93). Nature of the assay: HPV1a E7 fragment binders on microarrays, primary screen, biochemical, small-molecule microarray, residues 44-93, 635 nm fluorescence (AID 1108).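 Note: E7 fragment applied at 1 µg/mL in TBST for 1 h at 4 C; score combines spot fluorescence with its signal to noise ratio.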 Particulars: small-molecule microarray binding, fluorescence 635 nm; higher = more signal.
The nature of assay [2]: modulators of HCV replicon luciferase signal, primary screen, HCV replication inhibitor project, Huh7 cells, luciferase reporter (AID 1109).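 Note: huh7 hepatoma cells harbouring a luciferase neomycin HCV replicon reporter; luciferase luminescence as measure of HCV replicon replication; test concentration not given here.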 Particulars: 48 h, higher = more signal.
Assay [3] concerns the target Left-right determination factor 2 (Homo sapiens) (UniProt O00292). Nature of the assay: LEFTY2 binders on small-molecule microarrays, primary screen, biochemical, small-molecule microarray, 635 nm fluorescence scan (AID 1110). Particulars: LEFTY2 binding, higher = more signal.
Assay [4] has as its target Calmodulin-1 (Homo sapiens) (UniProt P0DP23). In words: CALM1 binders on microarrays, EGTA buffer, profiling panel, biochemical, small-molecule microarray, Cy5-labelled CALM1 (AID 1111).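 Note: labelled calmodulin applied in Tris saline Tween buffer holding calcium plus EGTA and DTT.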 The note with it: Cy5-CALM1 binding fluorescence, higher = more signal.
Assay [5] has the same target. In words: calcium-bound CALM1 binders on microarrays, profiling panel, artefact control for SMM control-protein annotation, biochemical, small-molecule microarray, Cy5-labelled CALM1, plus calcium (AID 1112).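 Note: score merges spot fluorescence with signal to noise from triplicate slides.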 The note with it: Cy5-CALM1 binding fluorescence, higher = more signal.
The nature of assay [6]: small-molecule microarray binders of probe aWnt5a, primary screen, biochemical, biotinylated probe, 635/667 nm fluorescence (AID 1113).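 Note: score merges 667 nm fluorescence intensity with signal-to-noise per printed feature.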 Particulars: higher = more signal.
Assay [7] is described as follows: small-molecule microarray binders of probe aShh, primary screen, biochemical, biotinylated probe, 635/667 nm fluorescence (AID 1114).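 Note: probe is biotin-labelled aShh protein from a stem cell growth factor screen; measures binding of labelled protein to compounds printed on the slide; score merges feature fluorescence at 667 nm with signal-to-noise.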 The note with it: higher = more signal.
The nature of assay [8]: small-molecule microarray binders of probe aNog, primary screen, biochemical, biotinylated probe, 635/667 nm fluorescence (AID 1115).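 Note: probe is biotinylated aNog protein used at 0.15 µg/mL for 1 h at 4 C; z-score combines 667 nm fluorescence of each spot with its signal to noise.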 The note with it: higher = more signal.
Assay [9] concerns the target Torsin-1A-interacting protein 1 (Homo sapiens) (UniProt Q5JTV8). Nature of the assay: LAP1 binders from COS7 cell lysate, primary screen, small-molecule microarray, 635/667 nm fluorescence (AID 1116). Particulars: COS7-hLAP1 lysate binding, 635 nm fluorescence, higher = more signal.
Assay [10] has as its target Alpha-bungarotoxin (Bungarus multicinctus) (UniProt P60615). In words: alpha-bungarotoxin binders on microarray, profiling panel, artefact control for SMM control protein annotation, biochemical, small-molecule microarray, Alexa647 label, 635/667 nm fluorescence (AID 1117). The note with it: alpha-BTX-A647 binding fluorescence, higher = more signal.
The next assay has as its target Albumin (Bos taurus) (UniProt P02769). Nature of the assay: bovine serum albumin binders on microarray, profiling panel, artefact control for SMM control protein annotation, biochemical, small-molecule microarray, Alexa647 label, 635/667 nm fluorescence (AID 1118).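 Note: score merges 667 nm emission intensity and signal-to-noise per printed compound spot.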 The note with it: BSA-A647 binding, fluorescence 635 nm, higher = more signal.
Assay [11] can be described thus: small-molecule microarray binders of probe aXIP, primary screen, biochemical, NeuroSMM set, 635/667 nm fluorescence (AID 1119).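 Note: probe is the protein aXip251-270 applied at 1 µg/mL to compound-printed slides; binding of probe to printed compounds measured as 667 nm fluorescence plus signal to noise.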 Particulars: higher = more signal, called active from +8 up or from −8 down.
Assay [12] is described as follows: small-molecule binders of probe aNOTCH3, primary screen, biochemical, small-molecule microarray, 635/667 nm fluorescence (AID 1120).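 Note: probe is a biotin-tagged antibody raised against NOTCH3 rather than NOTCH3 protein; score merges spot fluorescence near 667 nm with spot signal to noise.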 Particulars: higher = more signal.
Assay [13] is described as follows: small-molecule binders of probe aNOTCH2, primary screen, biochemical, small-molecule microarray, 635/667 nm fluorescence (AID 1121).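 Note: score merges feature fluorescence read at 667 nm with its signal to noise.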 The note with it: higher = more signal.
The target in assay [14] is Carbonic anhydrase 2 (Homo sapiens) (UniProt P00918). Nature of the assay: CAII small-molecule binders, profiling panel, biochemical, small-molecule microarray, Alexa647-labelled CAII (AID 1122). Particulars: CAII-A647 binding fluorescence, higher = more signal.
Assay [15] in a line: COS7 lysate on small-molecule microarray, probe aHis, 635 nm (AID 1123).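 Note: z-score combines 667nm fluorescence intensity with signal-to-noise per printed compound spot.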 The note with it: COS7 cell lysate, fluorescence, higher = more signal.
Assay [16] in a line: compound binding in COS7 lysate, probe aLAP1, primary screen, cell lysate, small-molecule microarray (AID 1124).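 Note: lysate comes from COS7 cells expressing LAP1 and is applied at 0.3 µg/mL; score merges spot fluorescence near 667 nm with signal-to-noise over triplicate slides.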 Particulars: probe aLAP1, fluorescence, higher = more signal.
A further assay relates to Sam68 (KHDRBS1). In words: Sam68 small-molecule binders, primary screen, biochemical, small-molecule microarray, 635 nm fluorescence (AID 1125).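 Note: score merges 667 nm channel intensity with signal to noise over triplicate slides.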 The note with it: small-molecule microarray binding, higher = more signal.
In assay [17] the test system is Chordin-like protein 2 (CHRDL2). In words: CHRDL2 small-molecule binders, primary screen, biochemical, small-molecule microarray, 635 nm fluorescence (AID 1126).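 Note: printed compound slides probed with Chrdl2 protein at 4 µg/mL for 1 h at 4 C; score merges 667 nm emission intensity with signal to noise over three replicate slides.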 The note with it: small-molecule microarray binding, fluorescence 635 nm; higher = more signal.
For assay [18], the target named is Concanavalin-A (Canavalia ensiformis) (UniProt P02866). Nature of the assay: ConA small-molecule binders, primary screen, artefact control for SMM control protein annotation, biochemical, small-molecule microarray, Alexa647 label, 635 nm (AID 1127).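 Note: z combines 667 nm emission intensity with signal-to-noise across three replicate slides.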 Particulars: ConA-A647 binding fluorescence, higher = more signal.
Sequence of Concanavalin-A (Canavalia ensiformis) (P02866 whole entry, looked up): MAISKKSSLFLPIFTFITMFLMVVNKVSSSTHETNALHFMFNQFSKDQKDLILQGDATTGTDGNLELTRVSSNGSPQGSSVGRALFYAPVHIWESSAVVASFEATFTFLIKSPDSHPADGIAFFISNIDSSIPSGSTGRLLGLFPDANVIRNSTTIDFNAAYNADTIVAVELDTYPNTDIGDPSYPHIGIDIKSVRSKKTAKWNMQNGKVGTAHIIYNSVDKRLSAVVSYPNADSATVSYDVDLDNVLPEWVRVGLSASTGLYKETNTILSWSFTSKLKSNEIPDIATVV

Sequence of Left-right determination factor 2 (Homo sapiens) (O00292 whole entry, looked up): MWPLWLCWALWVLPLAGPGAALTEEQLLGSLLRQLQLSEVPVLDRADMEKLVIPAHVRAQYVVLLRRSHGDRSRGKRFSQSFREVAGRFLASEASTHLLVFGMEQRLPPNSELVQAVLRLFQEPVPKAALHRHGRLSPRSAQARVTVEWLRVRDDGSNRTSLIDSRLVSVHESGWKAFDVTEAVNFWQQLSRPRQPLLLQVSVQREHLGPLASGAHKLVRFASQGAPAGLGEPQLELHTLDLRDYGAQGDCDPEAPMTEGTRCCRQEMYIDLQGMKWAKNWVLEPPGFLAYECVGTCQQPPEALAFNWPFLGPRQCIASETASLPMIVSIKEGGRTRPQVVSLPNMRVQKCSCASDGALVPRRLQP
Sequence of Torsin-1A-interacting protein 1 (Homo sapiens) (Q5JTV8 whole entry, looked up): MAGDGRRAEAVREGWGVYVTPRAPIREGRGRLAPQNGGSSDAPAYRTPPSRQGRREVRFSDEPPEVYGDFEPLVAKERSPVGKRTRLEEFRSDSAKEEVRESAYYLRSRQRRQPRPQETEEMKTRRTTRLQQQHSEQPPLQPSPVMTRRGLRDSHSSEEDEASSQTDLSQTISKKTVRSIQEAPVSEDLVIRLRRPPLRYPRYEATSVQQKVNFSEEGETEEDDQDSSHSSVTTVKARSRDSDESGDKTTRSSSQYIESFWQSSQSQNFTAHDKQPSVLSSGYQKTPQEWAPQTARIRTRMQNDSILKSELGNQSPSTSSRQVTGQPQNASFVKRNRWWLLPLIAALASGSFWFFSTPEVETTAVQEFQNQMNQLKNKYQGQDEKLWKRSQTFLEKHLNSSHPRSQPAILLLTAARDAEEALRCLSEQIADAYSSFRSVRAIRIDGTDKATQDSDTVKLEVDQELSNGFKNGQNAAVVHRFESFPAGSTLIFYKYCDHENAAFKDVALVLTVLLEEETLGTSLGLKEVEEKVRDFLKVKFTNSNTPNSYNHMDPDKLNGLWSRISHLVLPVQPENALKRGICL
Sequence of Alpha-bungarotoxin (Bungarus multicinctus) (P60615 whole entry, looked up): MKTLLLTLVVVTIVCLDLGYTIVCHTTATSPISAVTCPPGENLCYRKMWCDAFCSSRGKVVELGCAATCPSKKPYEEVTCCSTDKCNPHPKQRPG
Sequence of Albumin (Bos taurus) (P02769 whole entry, looked up): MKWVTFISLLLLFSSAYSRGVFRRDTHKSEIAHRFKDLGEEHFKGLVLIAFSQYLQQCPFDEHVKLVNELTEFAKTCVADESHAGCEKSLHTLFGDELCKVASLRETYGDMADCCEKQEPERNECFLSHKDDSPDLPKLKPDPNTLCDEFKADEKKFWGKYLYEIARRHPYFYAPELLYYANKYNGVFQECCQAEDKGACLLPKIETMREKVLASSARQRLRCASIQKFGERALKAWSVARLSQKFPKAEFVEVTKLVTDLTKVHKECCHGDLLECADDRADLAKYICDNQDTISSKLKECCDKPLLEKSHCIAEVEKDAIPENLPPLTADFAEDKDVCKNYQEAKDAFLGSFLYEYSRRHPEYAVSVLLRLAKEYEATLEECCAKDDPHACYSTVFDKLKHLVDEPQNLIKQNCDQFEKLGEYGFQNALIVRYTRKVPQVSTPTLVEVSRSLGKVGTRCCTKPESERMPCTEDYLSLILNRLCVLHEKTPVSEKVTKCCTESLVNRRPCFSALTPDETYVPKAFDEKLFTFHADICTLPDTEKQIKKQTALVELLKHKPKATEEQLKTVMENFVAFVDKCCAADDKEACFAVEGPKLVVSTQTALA

Regarding `CCCC=C(CCC)[C@@H](NS(=O)(=O)c1ccc(Cl)cc1)c1ccc(C(=O)OC)cc1`, the composite z-score in assay [1] was 1.31; in [3], -0.0953; in assay [4] it was -0.246; in assay [5], -0.526; in assay [6], -0.183; in assay [7], -0.0386. The composite z-score in assay [8] was -0.201; in assay [9] it was 0.892; in [10], 1.29; with Albumin (Bos taurus) it was 0.196; in assay [12], -0.0111; in [13], 0.0703. The composite z-score is 0.805 in [14]; 0.314 in assay [15]; -0.159 in [16]; 0.674 in the assay with Sam68 (KHDRBS1); -0.0433 in [17]; 0.627 in [18]. The z-score in [2] came out at 0.677. In assay [11], the composite Z-score was -0.243 (inactive).

With `CCC(CC)C(O)C1C=CC2C(=O)N(c3ccccc3)C(=O)C2N1Nc1ccccc1` (stereo not given), the composite z-score was 1.29 in assay [1]; 0.0874 in assay [3]; 1.58 in [4]; 0.415 in assay [5]; 0.216 in assay [6]; -0.16 in assay [7]. Also, the composite z-score stood at 2.01 in assay [8]; 0.671 in [9]; 1.02 in assay [10]; 0.803 with Albumin (Bos taurus); 0.708 in assay [12]; 0.272 in assay [13]. The composite z-score in assay [14] stood at 0.491; in [15], 2.44; in [16], 0.383; in the assay with Sam68 (KHDRBS1) it was 1.31; in assay [17], 0.0429; in assay [18], 1.16. Moreover, the z-score in assay [2] amounted to 0.372. The composite Z-score in assay [11] is 0.62 (inactive).

Turning to `C=CCOC(=O)[C@H]1[C@@H]2C(=O)O[C@@H](c3ccccc3)[C@@H](c3ccccc3)N2[C@@H](c2ccc(OCCOC(=O)[C@@H]3C[C@@H]4C(=O)N5CCC[C@H]5C(=O)N4[C@@H]3c3cccc(OCCO)c3)cc2)[C@]12C(=O)Nc1ccc(I)cc12`, the composite z-score in assay [1] was 1.39; in [3], 0.872; in [4], 0.784; in assay [5], -0.0883; in [6], -0.0758; in assay [7] it was 0.0098. Also, the composite z-score is 0.935 in assay [8]; -0.571 in assay [9]; 1.39 in assay [10]; -0.656 with Albumin (Bos taurus); 1.12 in assay [12]; 0.117 in [13]. Also, the composite z-score in [14] turned out to be 0.269; in assay [15], 1.15; in assay [16] it was 0.322; with Sam68 (KHDRBS1), 1.29; in assay [17], 1.18; in [18], 1.14. The z-score in assay [2] is -1.46. The composite Z-score in assay [11] is 0.686 (inactive).

Regarding `COC(=O)c1c(CC[C@@H](CO)NC(=O)N[C@H](Cc2ccccc2)Cn2cc(-c3ccccn3)nn2)oc(C(C)=O)c1C(=O)OC`, the composite z-score is 0.538 in [1]; -0.0385 in [3]; 0.475 in [4]; -0.556 in [5]; -0.124 in assay [6]; -0.304 in assay [7]. The composite z-score in [8] is -0.158; in assay [9], 1.79; in assay [10], 1.08; with Albumin (Bos taurus), 0.687; in assay [12], -0.154; in assay [13] it was -0.118. For the same compound, the composite z-score in [14] is 0.71; in [15], 0.798; in assay [16] it was 1.26; in the assay on Sam68 (KHDRBS1), 0.954; in assay [17] it was -0.418; in assay [18], 1.09. For the same compound, the z-score in [2] is -0.563. Besides, in assay [11], the composite Z-score is 0.794 (inactive).

Regarding `CCCCN1CC=CC23O[C@@H]4/C=C\CCCOC(=O)C4[C@H]2C(=O)N(CCCCCO)[C@@H]3C1=O` (stereo not given in full), the composite z-score in assay [1] is -0.766; in assay [3] it was -0.68; in [4], -0.803; in assay [5] it was -1.24; in assay [6] it was -0.172; in assay [7], -0.221. Further, the composite z-score is -0.357 in assay [8]; 0.328 in assay [9]; -0.509 in [10]; -1.09 with Albumin (Bos taurus); -0.326 in assay [12]; -0.192 in [13]. Further, the composite z-score was 0.754 in assay [14]; -0.494 in [15]; 0.85 in [16]; -1.12 in the assay on Sam68 (KHDRBS1); -0.722 in [17]; -1.22 in assay [18]. The z-score in [2] is -0.895. The composite Z-score in assay [11] is 0.414 (inactive).

Turning to `COc1cc2c(cc1O)C(c1cccs1)N(Cc1cccc(OC(F)(F)F)c1)CC2` (stereo not given), the composite z-score in assay [1] is 1.14; in assay [3], 0.0446; in [4], 0.0759; in assay [5] it was -0.194; in assay [6], -0.0545; in assay [7], -0.0709. Moreover, the composite z-score in assay [8] is 0.0953; in [9], 0.0117; in assay [10], 0.422; with Albumin (Bos taurus), 0.899; in [12], -0.128; in [13], -0.148. Moreover, the composite z-score in assay [14] was found to be 0.78; in assay [15], 2.6; in assay [16] it was 0.336; in the assay on Sam68 (KHDRBS1) it was 1.15; in assay [17] it was 0.375; in assay [18] it was 0.127. In [2], this compound registered a z-score of -1.75. In addition, the composite Z-score in assay [11] was 0.934 (inactive).
